Source: PubChem BioAssay (Tox21)
Values joined by “and” are separate entries in the source; they are usually repeats but may differ in a detail not shown here. Equal entries are not always repeated. Inconclusive results are not listed. Active and inactive are the calls of the source. Unless noted, calls follow the shape of the dose curve; as a rule, active = well fitted curve in the direction sought with a large enough effect in the repeat runs; inconclusive = weak or mixed curves; inactive = no such curve, though single readings can be large; an effect the other way counts as inactive or inconclusive.

Tests used:
[1] = qHTS assay to identify small molecule antagonists of the glucocorticoid receptor (GR) signaling pathway - cell viability counter screen (AID 720693); also: nearly all actives have a fitted effect of over 55% in size; also: potency is read from the fitted curve at half-maximal effect
[2] = qHTS assay for identifying genotoxic compounds that show differential cytotoxicity against isogenic chicken DT40 cell lines with known DNA damage response pathways - Rev3 mutant cell line (AID 743014); also: nearly all actives have a fitted effect of over 55% in size; also: potency is read from the fitted curve at half-maximal effect
[3] = qHTS assay for identifying genotoxic compounds that show differential cytotoxicity against isogenic chicken DT40 cell lines with known DNA damage response pathways - Rad54/Ku70 mutant cell line (AID 743015); also: nearly all actives have a fitted effect of over 60% in size; also: potency is read from the fitted curve at half-maximal effect
[4] = qHTS assay to identify small molecule antagonists of the androgen receptor (AR) signaling pathway - cell viability counter screen (AID 743033; also: nearly all actives have a fitted effect of over 45% in size)
[5] = qHTS assay to identify small molecule antagonists of the androgen receptor (AR) signaling pathway using the MDA cell line - cell viability counter screen (AID 743041; also: nearly all actives have a fitted effect of over 45% in size)
How it was run: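 Same-well cytotoxicity was assessed by CellTiter-Fluor in MDA-kb2 AR-luc cells after 16 h of compound treatment under R1881 agonism.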

[6] = qHTS assay to identify small molecule antagonists of the thyroid receptor (TR) signaling pathway - cell viability counter screen (AID 743064); also: nearly all actives have a fitted effect of over 50% in size; also: potency is read from the fitted curve at half-maximal effect
How it was run: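 Compounds were tested on GH3.TRE-Luc cells in the presence of T3 at 1 nM final. Following 23.5 h at 37 °C, cell viability was quantified by CellTiter-Fluor.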

[7] = qHTS assay for identifying genotoxic compounds that show differential cytotoxicity against isogenic chicken DT40 cell lines with known DNA damage response pathways - wild type cell line (AID 743012); also: nearly all actives have a fitted effect of over 60% in size; also: potency is read from the fitted curve at half-maximal effect
How it was run: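 Wild-type DT40 cells (300/well) exposed to compounds for 40 hours at 37 C/5% CO2. Viability read by CellTiter-Glo luminescence after 30 min at room temperature.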

[8] = molecular target: Androgen receptor (Homo sapiens) (UniProt P10275); assay: qHTS assay to identify small molecule agonists of the androgen receptor (AR) signaling pathway using the MDA cell line (AID 743040; also: nearly all actives have a fitted effect of over 20% in size)
Chain of Androgen receptor (Homo sapiens) (P10275 whole entry, looked up): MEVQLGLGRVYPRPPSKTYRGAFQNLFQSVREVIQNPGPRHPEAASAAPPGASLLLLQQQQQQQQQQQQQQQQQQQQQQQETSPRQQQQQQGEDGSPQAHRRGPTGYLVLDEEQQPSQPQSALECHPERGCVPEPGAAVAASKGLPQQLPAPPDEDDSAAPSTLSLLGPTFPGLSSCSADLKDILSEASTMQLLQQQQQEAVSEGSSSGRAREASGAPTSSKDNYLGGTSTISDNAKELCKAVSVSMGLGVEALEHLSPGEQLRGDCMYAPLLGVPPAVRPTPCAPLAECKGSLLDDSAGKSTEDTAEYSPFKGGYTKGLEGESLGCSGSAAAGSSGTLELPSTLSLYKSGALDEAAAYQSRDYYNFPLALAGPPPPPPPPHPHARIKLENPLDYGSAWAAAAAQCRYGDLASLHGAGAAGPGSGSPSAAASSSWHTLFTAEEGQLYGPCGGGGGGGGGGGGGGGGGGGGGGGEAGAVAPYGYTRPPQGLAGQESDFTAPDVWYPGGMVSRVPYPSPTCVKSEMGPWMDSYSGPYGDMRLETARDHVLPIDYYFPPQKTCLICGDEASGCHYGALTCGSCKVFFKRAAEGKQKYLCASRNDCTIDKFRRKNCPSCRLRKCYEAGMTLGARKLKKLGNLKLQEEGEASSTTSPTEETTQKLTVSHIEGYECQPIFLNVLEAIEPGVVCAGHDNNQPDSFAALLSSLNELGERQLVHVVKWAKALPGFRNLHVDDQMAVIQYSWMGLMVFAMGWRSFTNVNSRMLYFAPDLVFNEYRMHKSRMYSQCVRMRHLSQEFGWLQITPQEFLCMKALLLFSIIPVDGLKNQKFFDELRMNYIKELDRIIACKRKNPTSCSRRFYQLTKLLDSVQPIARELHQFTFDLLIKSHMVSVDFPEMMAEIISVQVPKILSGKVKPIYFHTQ
How it was run: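 Human breast carcinoma MDA-kb2 reporter cells (MMTV-luc, AR/GR elements) were treated for 16 h at 37C in 0% CO2 following a 5 h settling period. Signal was quantified by ONE-Glo luminescence.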

[9] = molecular target: Androgen receptor (Homo sapiens) (UniProt P10275); assay: qHTS assay to identify small molecule antagonists of the androgen receptor (AR) signaling pathway (AID 743035; active = well fitted inhibition curve with a large enough effect in the signal ratio in the repeat runs, not every such curve was filed as active; the % refers to the signal ratio; also: potency is read from the fitted curve at half-maximal effect)
How it was run: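 HEK293 cells stably carrying UAS-beta-lactamase reporter, 2,000/well, given compounds plus R1881 agonist and incubated 16 h at 37C. LiveBLAzer B/G FRET substrate then added for 2 h at room temperature before fluorescence reading.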

[10] = molecular target: Androgen receptor (Homo sapiens) (UniProt P10275); assay: qHTS assay to identify small molecule antagonists of the androgen receptor (AR) signaling pathway using the MDA cell line (AID 743042; also: nearly all actives have a fitted effect of over 55% in size)
How it was run: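 MDA-kb2 breast carcinoma cells carrying MMTV-luciferase (AR/GR responsive) were co-treated with compounds and the agonist R1881 for 16 h at 37C. Inhibition read as ONE-Glo luminescence; CellTiter-Fluor fluorescence measured in parallel for cytotoxicity.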

Measured: Potency

Cc1ccccc1S(=O)(=O)O
inactive: [1] | [2] | [3] | [4] | [5] | [6]

NC(=O)C(c1ccccc1)(c1ccccc1)[C@@H]1CCN(CCc2ccc3c(c2)CCO3)C1
inactive: [1] | [4]
active: [7] 11.9 µM | [3] 23.7 µM | [6] 6.68 µM

C/C=C/C=C/CO
inactive: [1] | [7] | [4] | [5]

Cc1cccc(Nc2ccccc2)c1
inactive: [1] | [8] | [5]
active: [2] 30.6 µM | [3] 48.6 µM

CCCCCCCCCCCCCCOS(=O)(=O)O
inactive: [1] | [7] | [5]

CCCCCCCC#N
inactive: [1] | [7] | [3] | [5]

O=C(O)c1ccco1
inactive: [1] | [2] | [3] | [4] | [5]

Nc1c(CC(=O)O)cccc1C(=O)c1ccc(Br)cc1
inactive: [1] | [7] | [3] | [4] | [5] | [6]

CC1=CC[C@H](C(C)C)C=C1
active: [7] 61.1 µM | [3] 61.1 µM
inactive: [1] | [5] | [6]

CC(C)CC(=O)C1C(=O)c2ccccc2C1=O
active: [9] 49 µM
not listed: [2] | [4]
inactive: all other assays above

CN(C)CCN(Cc1ccc(Cl)cc1)c1ccccn1
active: [7] 12.7 µM | [6] 11.4 µM
inactive: [1] | [4] | [5]

CC1(c2ccccc2)OC(C(=O)O)=CC1=O (centres undefined)
inactive: [1] | [7] | [3] | [4] | [5] | [6]

CC(=O)[O][Al]
inactive: [1] | [2] | [3] | [4] | [5] | [6]

CN(C)CCCN1c2ccccc2Sc2ccccc21
active: [7] 9.02 µM | [3] 10.1 µM | [6] 2.85 µM
inactive: [1] | [5]

Nc1cc(C(=O)O)c(O)c(S(=O)(=O)O)c1
inactive: [1] | [7] | [3] | [4] | [5] | [6]

OCCNCc1ccccc1
not listed: [7]
inactive: all other assays above

CCCCC/C=C\C/C=C\CCCCCCCC(=O)NC(C)c1ccccc1 (centres undefined)
inactive: [1] | [7] | [3] | [4] | [5] | [6]

OCc1cc(C(O)CNCCCCCCOCCCCc2ccccc2)ccc1O (centres undefined)
inactive: [1]
active: [7] 3.35 µM and 2.37 µM | [3] 5.31 µM and 3.35 µM | [6] 7.5 µM and 11.9 µM

C[N+](C)(C)CCOC(=O)CCC(=O)OCC[N+](C)(C)C
inactive: [7] | [2] | [3] | [4] | [5]

c1ccc(C(O[C@H]2CCCN(CCc3ccc4c(c3)OCO4)C2)c2ccccc2)cc1
active: [7] 23.7 µM | [3] 29.8 µM | [6] 29.8 µM
inactive: [4] | [5]

CCC(CC)Nc1ccc(C)c(C)c1
inactive: [1] | [4] | [5]

O=C(Nc1ccc(S(=O)(=O)N2CCOCC2)cc1)c1cc(Cl)ccc1NS(=O)(=O)c1ccc(Cl)s1
inactive: [4] | [5]
active: [1] 16.9 µM

O=C(CS)Nc1ccccc1
active: [7] 11.9 µM | [2] 21.1 µM | [3] 18.8 µM

C[N+]1(C)CCC(OC(=O)C(O)(c2ccccc2)C2CCCC2)C1 (centres undefined)
inactive: [1] | [4] | [5] | [6]

O=[N+]([O-])c1ccc2[nH]ncc2c1
inactive: [1] | [3] | [4] | [5]

CC(=O)OC[C@H]1O[C@@H](n2ncc(=O)[nH]c2=O)[C@H](OC(C)=O)[C@@H]1OC(C)=O
active: [3] 1.06 µM | [9] 5.35 µM
inactive: [1] | [8] | [5] | [10] | [6]

COC(=O)C1=C(C)NC(COC(N)=O)=C(C(=O)OC(C)C)C1c1cccc(Cl)c1Cl (centres undefined)
active: [7] 23.7 µM | [3] 23.7 µM | [6] 26.6 µM
inactive: [4] | [8] | [5] | [10]
